# Results taken from PubChem BioAssay (EPA / NIEHS).
# Values joined by “and” are separate entries in the source; they are usually repeats but may differ in a detail not shown here. Identical values can stand only once. A structure can be active in one record and inactive in another. Active and inactive are the calls of the source. How the source made its calls: active means hit-call score of the fitted dose curve at least 0.9, where 1 is the maximum; inactive means score below 0.9.
# How the values were obtained:
# [1] = BSK_CASM3C_SRB: Viability Assessment in the BioMAP Diversity Plus: CASM3C Assay (AID 2283050); conditions: primary human coronary artery smooth muscle cells
# [2] = read-out: Thrombomodulin, THBD (gene 7056); experiment: BSK_CASM3C_Thrombomodulin: BioMAP Diversity Plus: CASM3C Assay for Thrombomodulin Biomarker Activity (AID 2283051); conditions: primary human coronary artery smooth muscle cells; actives raise or lower the signal;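 further: thrombomodulin protein level measured by ELISA 24 h after dosing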
# [3] = read-out: Tissue Factor, F3 (gene 2152); experiment: BSK_CASM3C_TissueFactor: BioMAP Diversity Plus: CASM3C Assay for Tissue Factor Biomarker Activity (AID 2283052); conditions: primary human coronary artery smooth muscle cells; actives raise or lower the signal;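 further: cell surface tissue factor protein level read by ELISA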
# [4] = read-out: Interferon-gamma inducible Protein 10 (IP10), CXCL10 (gene 3627); experiment: BSK_hDFCGF_IP10: BioMAP Diversity Plus: hDFCGF Assay for Interferon-gamma inducible Protein 10 (IP10) Biomarker Activity (AID 2283053); conditions: primary human foreskin fibroblasts; actives raise or lower the signal
# Procedure, shortened: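 IP-10 levels, quantified by ELISA, are taken from human foreskin fibroblast cultures 24 h after chemical treatment, with DMSO serving as negative control and baseline for bidirectional analysis.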
# [5] = read-out: Urokinase-type plasminogen activator receptor (uPAR), PLAUR (gene 5329); experiment: BSK_CASM3C_uPAR: BioMAP Diversity Plus: CASM3C Assay for Urokinase-type plasminogen activator receptor (uPAR) Biomarker Activity (AID 2283054); conditions: primary human coronary artery smooth muscle cells; actives raise or lower the signal;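 further: cell-surface uPAR protein level quantified by ELISA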
# [6] = read-out: Vascular cell adhesion molecule 1 (VCAM1), VCAM1 (gene 7412); experiment: BSK_CASM3C_VCAM1: BioMAP Diversity Plus: CASM3C Assay for Vascular cell adhesion molecule 1 (VCAM1) Biomarker Activity (AID 2283055); conditions: primary human coronary artery smooth muscle cells; actives raise or lower the signal;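 further: VCAM-1 protein level quantified by ELISA on the cells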
# [7] = read-out: Epidermal growth factor receptor (EGFR), EGFR (gene 1956); experiment: BSK_hDFCGF_EGFR: BioMAP Diversity Plus: hDFCGF Assay for Epidermal growth factor receptor (EGFR) Biomarker Activity (AID 2283057); conditions: primary human foreskin fibroblasts; actives raise or lower the signal
# Procedure, shortened: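 Measured by ELISA: EGFR levels on primary human foreskin fibroblasts 24 h after chemical treatment, analysed relative to DMSO with bidirectional fitting.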
# [8] = read-out: Interleukin-8 (IL8), CXCL8 (gene 3576); experiment: BSK_hDFCGF_IL8: BioMAP Diversity Plus: hDFCGF Assay for Interleukin-8 (IL8) Biomarker Activity (AID 2283058); conditions: primary human foreskin fibroblasts; actives raise or lower the signal
# Procedure, shortened: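 IL-8 levels from compound-treated primary human fibroblasts were read by ELISA at 24 h, with DMSO serving as baseline for bidirectional fitting.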
# [9] = BSK_hDFCGF_Proliferation: Cell Proliferation Assessment in the BioMAP Diversity Plus: hDFCGF Assay (AID 2283059); conditions: primary human foreskin fibroblasts;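 further: curves fitted for both rise and fall of signal versus DMSO baseline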
# Procedure, shortened: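 This proliferation readout used SRB total-protein staining of human foreskin fibroblasts […], normalized to DMSO with bidirectional curve fitting.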
# [10] = read-out: Macrophage colony-stimulating factor (MCSF), CSF1 (gene 1435); experiment: BSK_hDFCGF_MCSF: BioMAP Diversity Plus: hDFCGF Assay for Macrophage colony-stimulating factor (MCSF) Biomarker Activity (AID 2283060); conditions: primary human foreskin fibroblasts; actives raise or lower the signal
# Procedure, shortened: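 M-CSF levels, determined by ELISA, are taken at 24 h after dosing human skin fibroblasts. Responses in either direction are fitted with DMSO serving as the baseline.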
# [11] = BSK_hDFCGF_SRB: Viability Assessment in the BioMAP Diversity Plus: hDFCGF Assay (AID 2283061); conditions: primary human foreskin fibroblasts;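 further: cells exposed to compound for 24 h before the read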
# Procedure, shortened: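 Cells were dosed with test chemical, cultured 24 h, fixed with 10% TCA, then stained with 0.1% SRB and read at 560 nm. The fibroblasts were human foreskin primary cells, and DMSO served as baseline.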
# [12] = read-out: TIMP metallopeptidase inhibitor 1 (TIMP1), TIMP1 (gene 7076); experiment: BSK_hDFCGF_TIMP1: BioMAP Diversity Plus: hDFCGF Assay for TIMP metallopeptidase inhibitor 1 (TIMP1) Biomarker Activity (AID 2283062); conditions: primary human foreskin fibroblasts; actives raise or lower the signal
# Procedure, shortened: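 Fibroblasts from human foreskin are treated with test chemical and harvested at 24 h. TIMP-1 is quantified by ELISA, and gain or loss of signal is scored against DMSO.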
# [13] = read-out: Monokine induced gamma interferon (MIG), CXCL9 (gene 4283); experiment: BSK_hDFCGF_MIG: BioMAP Diversity Plus: hDFCGF Assay for Monokine induced gamma interferon (MIG) Biomarker Activity (AID 2283063); conditions: primary human foreskin fibroblasts; actives raise or lower the signal
# Procedure, shortened: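 MIG signal, determined by ELISA, reflects 24 h chemical exposure of human skin primary fibroblasts. DMSO serves as negative control and baseline.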
# [14] = read-out: Matrix Metallopeptidase 1 (MMP1), MMP1 (gene 4312); experiment: BSK_hDFCGF_MMP1: BioMAP Diversity Plus: hDFCGF Assay for Matrix Metallopeptidase 1 (MMP1) Biomarker Activity (AID 2283064); conditions: primary human foreskin fibroblasts; actives raise or lower the signal
# Procedure, shortened: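 Primary human foreskin fibroblasts in the hDFCGF system were dosed with test chemical, and MMP1 was measured by ELISA 24 h later. Values come from bidirectional curve fitting against the DMSO baseline.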
# [15] = read-out: Vascular cell adhesion molecule 1 (VCAM1), VCAM1 (gene 7412); experiment: BSK_hDFCGF_VCAM1: BioMAP Diversity Plus: hDFCGF Assay for Vascular cell adhesion molecule 1 (VCAM1) Biomarker Activity (AID 2283065); conditions: primary human foreskin fibroblasts; actives raise or lower the signal;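 on AC50: VCAM-1 protein level quantified by ELISA after 24 h chemical exposure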
# Procedure, shortened: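 Cells are dosed, cultured for 24 h, then VCAM-1 is quantified by ELISA; signal increases and decreases are both fitted relative to DMSO.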
# [16] = read-out: Plasminogen activator inhibitor-1 (PAI1), SERPINE1 (gene 5054); experiment: BSK_hDFCGF_PAI1: BioMAP Diversity Plus: hDFCGF Assay for Plasminogen activator inhibitor-1 (PAI1) Biomarker Activity (AID 2283066); conditions: primary human foreskin fibroblasts; actives raise or lower the signal
# Procedure, shortened: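 PAI-1 levels, determined by ELISA, served as the endpoint in human foreskin fibroblast cultures exposed to compound for 24 h, with DMSO as baseline.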
# [17] = read-out: Intercellular Adhesion Molecule 1 (ICAM1), ICAM1 (gene 3383); experiment: BSK_KF3CT_ICAM1: BioMAP Diversity Plus: KF3CT Assay for Intercellular Adhesion Molecule 1 (ICAM1) Biomarker Activity (AID 2283067); conditions: primary human keratinocytes with fibroblasts; actives raise or lower the signal
# Procedure, shortened: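 Dose the keratinocyte/fibroblast co-culture, wait 24 h, measure ICAM-1 by ELISA, then fit increases or decreases against DMSO. Cytotoxicity is checked in parallel cultures by SRB total-protein staining.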
# [18] = read-out: Interferon-gamma inducible Protein 10 (IP10), CXCL10 (gene 3627); experiment: BSK_KF3CT_IP10: BioMAP Diversity Plus: KF3CT Assay for Interferon-gamma inducible Protein 10 (IP10) Biomarker Activity (AID 2283068); conditions: primary human keratinocytes with fibroblasts; actives raise or lower the signal
# Procedure, shortened: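 Signal is secreted/surface IP-10 by ELISA in a human primary skin co-culture of keratinocytes and foreskin fibroblasts, taken 24 h post-dosing; DMSO served as negative control.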
# [19] = BSK_KF3CT_SRB: Viability Assessment in the BioMAP Diversity Plus: KF3CT Assay (AID 2283069); conditions: primary human keratinocytes with fibroblasts;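 further: total protein by sulforhodamine B staining as a cytotoxicity measure; fitted for both signal gain and loss against DMSO baseline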
# Procedure, shortened: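 Human primary keratinocyte plus foreskin fibroblast co-culture exposed to chemicals for 24 h. Total protein measured by 0.1% sulforhodamine B staining after 10% TCA fixation, read at 560 nm; bidirectional fitting versus DMSO baseline.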
# [20] = read-out: Collagen III, COL3A1 (gene 1281); experiment: BSK_hDFCGF_CollagenIII: BioMAP Diversity Plus: hDFCGF Assay for Collagen III Biomarker Activity (AID 2283056); conditions: primary human foreskin fibroblasts; actives raise or lower the signal
# Procedure, shortened: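 Cells: human foreskin fibroblasts, primary. Dosing followed by 24 h incubation, then ELISA for collagen III. Both increases and decreases scored relative to DMSO.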
smiles,measurement,setting,value
O=C(O)C(F)(F)C(F)(F)F,outcome,[1],inactive
same,outcome,[2],inactive
same,outcome,[3],inactive
same,outcome,[4],inactive
same,outcome,[5],inactive
same,outcome,[6],inactive
same,outcome,[7],inactive
same,outcome,[8],inactive
same,outcome,[9],inactive
same,outcome,[10],inactive
same,outcome,[11],inactive
same,outcome,[12],inactive
same,outcome,[13],inactive
same,outcome,[14],inactive
same,outcome,[15],inactive
same,outcome,[16],inactive
same,outcome,[17],inactive
same,outcome,[18],inactive
same,outcome,[19],inactive
O[Si](c1ccccc1)(c1ccccc1)c1ccccc1,outcome,[1],inactive
same,outcome,[2],inactive
same,outcome,[3],inactive
same,outcome,[4],inactive
same,outcome,[5],inactive
same,outcome,[6],inactive
same,outcome,[7],inactive
same,outcome,[8],inactive
same,AC50,[9],20 µM (active)
same,AC50,[10],5.61 µM (active)
same,AC50,[11],5.35 µM (active)
same,outcome,[12],inactive
same,outcome,[13],inactive
same,outcome,[14],inactive
same,outcome,[15],inactive
same,AC50,[16],5.43 µM (active)
same,outcome,[18],inactive
same,outcome,[19],inactive
Nc1ccc([N+](=O)[O-])cc1O,outcome,[1],inactive
same,AC50,[2],20 µM (active)
same,outcome,[3],inactive
same,outcome,[4],inactive
same,outcome,[5],inactive
same,outcome,[6],inactive
same,outcome,[7],inactive
same,outcome,[8],inactive
same,AC50,[9],11.1 µM (active)
same,outcome,[10],inactive
same,outcome,[11],inactive
same,outcome,[12],inactive
same,outcome,[13],inactive
same,outcome,[14],inactive
same,outcome,[15],inactive
same,outcome,[16],inactive
same,outcome,[18],inactive
same,outcome,[19],inactive
FC(F)(F)C(F)(F)C(F)(F)C(F)(F)C(F)(F)C(F)(F)CC1CO1 (stereo unspecified),outcome,[1],inactive
same,outcome,[2],inactive
same,outcome,[3],inactive
same,outcome,[4],inactive
same,outcome,[5],inactive
same,outcome,[6],inactive
same,outcome,[20],inactive
same,outcome,[7],inactive
same,outcome,[8],inactive
same,outcome,[9],inactive
same,outcome,[10],inactive
same,outcome,[11],inactive
same,outcome,[12],inactive
same,outcome,[13],inactive
same,outcome,[14],inactive
same,outcome,[15],inactive
same,outcome,[16],inactive
same,outcome,[18],inactive
same,outcome,[19],inactive
C=C(C)C(=O)OCC(F)(F)C(F)(F)C(F)(F)C(F)(F)C(F)(F)C(F)(F)C(F)(F)F,outcome,[1],inactive
same,outcome,[2],inactive
same,outcome,[3],inactive
same,outcome,[4],inactive
same,outcome,[5],inactive
same,outcome,[6],inactive
same,outcome,[7],inactive
same,outcome,[8],inactive
same,outcome,[9],inactive
same,outcome,[10],inactive
same,AC50,[11],1.4 µM (active)
same,outcome,[11],inactive
same,outcome,[12],inactive
same,outcome,[13],inactive
same,outcome,[14],inactive
same,outcome,[15],inactive
same,outcome,[16],inactive
same,outcome,[18],inactive
same,outcome,[19],inactive
CCCCCCOC(=O)c1ccccc1O,outcome,[1],inactive
same,outcome,[2],inactive
same,outcome,[3],inactive
same,AC50,[4],38.1 µM (active) and 40.6 µM (active)
same,outcome,[5],inactive
same,outcome,[6],inactive
same,outcome,[7],inactive
same,AC50,[8],36.9 µM (active) and 42.9 µM (active)
same,AC50,[9],15.1 µM (active) and 14.2 µM (active)
same,AC50,[10],34.8 µM (active) and 35.1 µM (active)
same,AC50,[11],40 µM (active) and 44.8 µM (active)
same,AC50,[12],39.7 µM (active) and 31.2 µM (active)
same,AC50,[13],18.2 µM (active) and 21.3 µM (active)
same,AC50,[14],35.8 µM (active)
same,AC50,[15],33.1 µM (active) and 35.3 µM (active)
same,AC50,[16],39.3 µM (active) and 39.6 µM (active)
same,outcome,[17],inactive
same,outcome,[18],inactive
same,outcome,[19],inactive
CC(CCl)OP(=O)(OC(C)CCl)OC(C)CCl (stereo unspecified),outcome,[1],inactive
same,outcome,[2],inactive
same,outcome,[3],inactive
same,outcome,[4],inactive
same,outcome,[5],inactive
same,outcome,[6],inactive
same,outcome,[7],inactive
same,outcome,[8],inactive
same,outcome,[9],inactive
same,outcome,[10],inactive
same,outcome,[11],inactive
same,outcome,[12],inactive
same,outcome,[13],inactive
same,outcome,[14],inactive
same,outcome,[15],inactive
same,AC50,[16],0.0159 µM (active)
same,outcome,[17],inactive
same,outcome,[18],inactive
same,outcome,[19],inactive
O=C(O)C(F)(F)C(F)(F)C(F)(F)C(F)(F)C(F)(F)C(F)(F)C(F)(F)C(F)(F)Cl,outcome,[1],inactive
same,outcome,[2],inactive
same,outcome,[3],inactive
same,AC50,[4],39.2 µM (active) and 41.9 µM (active)
same,outcome,[5],inactive
same,outcome,[6],inactive
same,AC50,[7],7.33 µM (active) and 55.2 µM (active)
same,outcome,[8],inactive
same,AC50,[9],43.1 µM (active) and 45.7 µM (active)
same,AC50,[10],30 µM (active) and 46.9 µM (active)
same,AC50,[11],47.7 µM (active) and 49.2 µM (active)
same,AC50,[12],30 µM (active)
same,outcome,[12],inactive
same,AC50,[13],21.4 µM (active) and 34.1 µM (active)
same,AC50,[14],1.31 µM (active) and 12.3 µM (active)
same,AC50,[15],46.8 µM (active) and 30 µM (active)
same,AC50,[16],47.7 µM (active) and 46.5 µM (active)
same,AC50,[17],32 µM (active) and 25.1 µM (active)
same,AC50,[18],45 µM (active) and 45.9 µM (active)
same,AC50,[19],41.7 µM (active) and 49.7 µM (active)
